Assay [1] can be described thus: Viability counterscreen for agonist of constitutive androstane receptor (CAR) against the NCATS DSHEA and TCM libraries (AID 1794838).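 Also: HepG2 cells with CYP2B6 reporter and hCAR plus 0.75 µM PK11195 antagonist; 0% is about no effect.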 The method in brief: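 HepG2-CYP2B6-hCAR cells (2,500/well) treated 24 h at 37C with compounds plus 0.75 uM PK11195; viability read by CellTiter-Fluor fluorescence, Ex/Em 405/540 nm.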
(A counterscreen serves to expose hits that act by an unwanted route or on another target.)

Assay [2] can be described thus: HepG2 viability counterscreen (readout 2: ATP content) against the NCATS DSHEA and TCM libraries (AID 1794840). Also: 0% is about no effect. The method in brief: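 HepG2 cells, 1,000/well, attached ~4 h, then exposed ~24 h at 37C to substances. Protease activity read by fluorescence of 25 uM GF-AFC (Ex/Em 380/510 nm) after 30 min; ATP then by CellTiter-Glo luminescence.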
Assay [3] deals with Cytochrome P450 3A4 (Homo sapiens) (UniProt P08684). The experiment in a line: qHTS for inhibitors of CYP3A4 against the NCATS DSHEA and TCM libraries (AID 1919971). Also: potency is read from the fitted curve at half-maximal effect. Summed up:
(§1)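 Light output from converted D-luciferin reports remaining CYP activity. Compounds preincubate with enzyme and substrate for 15 min; NADPH regeneration (1x final) runs the reaction for 30-45 min.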
(In qHTS, concentration-response curves come from the screen itself.)

Assay [4] has as its target Cytochrome P450 2D6 (Homo sapiens) (UniProt P10635). The assay is described as follows: qHTS for inhibitors of CYP2D6 against the NCATS DSHEA and TCM libraries (AID 1919972). Also: % is scaled to controls: 0 for no effect and ±100 for the full control effect. Summed up: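 Steps: enzyme plus luciferin substrate dispensed; test substances pinned; 15 min RT; 1x NADPH regenerating solution added, 30–45 min RT protected from light; detection reagent, 30 min RT; luminescence measured. Minus-enzyme wells as background.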

For assay [5], the target named is Cytochrome P450 2C9 (Homo sapiens) (UniProt P11712). The assay is described as follows: qHTS for inhibitors of CYP2C9 against the NCATS DSHEA and TCM libraries (AID 1919973). Also: potency is read from the fitted curve at half-maximal effect. Summed up: as §1
Cytochrome P450 2C9 (Homo sapiens), sequence (P11712 whole entry, looked up): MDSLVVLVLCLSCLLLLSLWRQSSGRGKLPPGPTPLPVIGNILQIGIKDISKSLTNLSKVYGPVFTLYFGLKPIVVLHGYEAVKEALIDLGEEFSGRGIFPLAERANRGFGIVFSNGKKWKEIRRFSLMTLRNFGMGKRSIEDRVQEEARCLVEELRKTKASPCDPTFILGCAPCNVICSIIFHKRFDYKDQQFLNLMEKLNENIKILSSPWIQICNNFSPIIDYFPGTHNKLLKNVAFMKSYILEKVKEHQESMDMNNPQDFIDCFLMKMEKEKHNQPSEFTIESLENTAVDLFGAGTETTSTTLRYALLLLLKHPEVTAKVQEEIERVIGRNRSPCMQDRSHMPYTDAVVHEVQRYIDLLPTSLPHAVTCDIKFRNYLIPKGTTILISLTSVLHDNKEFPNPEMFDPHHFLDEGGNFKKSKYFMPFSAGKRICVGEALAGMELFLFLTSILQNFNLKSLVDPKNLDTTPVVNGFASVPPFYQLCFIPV
In assay [6] the target is Cytochrome P450 2C19 (Homo sapiens) (UniProt P33261). The assay is described as follows: qHTS for inhibitors of CYP2C19 against the NCATS DSHEA and TCM libraries (AID 1919974).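 Also: luminescence from luciferin released by CYP2C19 oxidation of a pro-luciferin substrate.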 Also: potency is read from the fitted curve at half-maximal effect. Summed up:
as §1

The nature of assay [7]: KB-3-1 P-gp reporter qHTS against the NCATS DSHEA and TCM libraries (AID 1919975). Also: 0% is about no effect. Summed up:
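Parental KB-3-1 cells, 500 cells/well, in DMEM with 10% FBS, exposed 72 h at 37 C to compounds in concentration-response. Viability read by CellTiter-Glo luminescence after 30 min at room temperature.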

Assay [8] addresses Cytochrome P450 1A2 (Homo sapiens) (UniProt P05177). The assay is described as follows: qHTS for inhibitors of CYPIA2 against the NCATS DSHEA and TCM libraries (AID 1919976). Also: potency is read from the fitted curve at half-maximal effect. Summed up: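 In this quantitative HTS, inhibition of recombinant human CYP1A2 was measured as loss of luciferin-derived luminescence. Turnover ran 30-45 min at RT after NADPH regeneration solution was added.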

Assay [9] in a line: qHTS Counterscreen for compound interference against the NCATS DSHEA and TCM libraries (AID 1919978).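 Also: compounds preincubated with 1 µM D-luciferin or buffer before detection reagent; % of control where 0% means no effect.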 The following applies: firefly luciferase detection reagent interference, luminescence. The method in brief:
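Firefly luciferase detection reagent was added after compounds (19.5 nM–39.8 uM final) had been incubated 15 min at room temperature with 1 uM D-luciferin or with 100 mM phosphate buffer alone. Luminescence was read after 30 min at room temperature.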

Assay [10] has as its target Nuclear receptor subfamily 1 group I member 2 (Homo sapiens) (UniProt O75469). The assay is described as follows: Dual reporter qHTS for agonist of Pregnane X Receptor (hPXR) against the NCATS DSHEA and TCM libraries: Luminescence readout (AID 1920059). Also: potency is read from the fitted curve at half-maximal effect. The method in brief: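 hPXR-LucHepG2 cells in phenol red-free DMEM with 5% charcoal-stripped FBS, 2000 cells/well, attached 5 h, then exposed 24 h at 37C to compounds; rifampicin as positive agonist control (2.8 nM–92 uM). Luciferase luminescence read.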

The target is the same in assay [11]. The assay is described as follows: Dual reporter qHTS for antagonist of Pregnane X Receptor (hPXR) against the NCATS DSHEA and TCM libraries: Luminescence Readout (AID 1920060).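 Also: HepG2 cells carrying hPXR luciferase reporter stimulated with rifampicin at 2 µM; 0% is about no effect.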 The method in brief:
(§2)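 In antagonist mode, 2 uM rifampicin was added to hPXR-Luc HepG2 cells alongside test substances, incubated 24 h at 37 C; luminescence gave reporter activity, and CellTiter-Fluor fluorescence (405/540 nm) gave viability.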

Assay [12] is described as follows: Dual reporter qHTS for antagonist of Pregnane X Receptor (hPXR) against the NCATS DSHEA and TCM libraries: Fluorescence Readout (AID 1920061). Also: 0% is about no effect. The method in brief:
as §2

In assay [13] the target is Glucocorticoid receptor (Homo sapiens) (UniProt P04150). The experiment in a line: GR-GFP Redistribution (AID 450;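 active = compounds whose dose series gives a full or clear partial fitted curve of increased nuclear translocation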; also: potency is read from the fitted curve at half-maximal effect). The note with it: U2OS GR-GFP nuclear translocation, laser cytometry, 2 h.
Glucocorticoid receptor (Homo sapiens), sequence (P04150 whole entry, looked up): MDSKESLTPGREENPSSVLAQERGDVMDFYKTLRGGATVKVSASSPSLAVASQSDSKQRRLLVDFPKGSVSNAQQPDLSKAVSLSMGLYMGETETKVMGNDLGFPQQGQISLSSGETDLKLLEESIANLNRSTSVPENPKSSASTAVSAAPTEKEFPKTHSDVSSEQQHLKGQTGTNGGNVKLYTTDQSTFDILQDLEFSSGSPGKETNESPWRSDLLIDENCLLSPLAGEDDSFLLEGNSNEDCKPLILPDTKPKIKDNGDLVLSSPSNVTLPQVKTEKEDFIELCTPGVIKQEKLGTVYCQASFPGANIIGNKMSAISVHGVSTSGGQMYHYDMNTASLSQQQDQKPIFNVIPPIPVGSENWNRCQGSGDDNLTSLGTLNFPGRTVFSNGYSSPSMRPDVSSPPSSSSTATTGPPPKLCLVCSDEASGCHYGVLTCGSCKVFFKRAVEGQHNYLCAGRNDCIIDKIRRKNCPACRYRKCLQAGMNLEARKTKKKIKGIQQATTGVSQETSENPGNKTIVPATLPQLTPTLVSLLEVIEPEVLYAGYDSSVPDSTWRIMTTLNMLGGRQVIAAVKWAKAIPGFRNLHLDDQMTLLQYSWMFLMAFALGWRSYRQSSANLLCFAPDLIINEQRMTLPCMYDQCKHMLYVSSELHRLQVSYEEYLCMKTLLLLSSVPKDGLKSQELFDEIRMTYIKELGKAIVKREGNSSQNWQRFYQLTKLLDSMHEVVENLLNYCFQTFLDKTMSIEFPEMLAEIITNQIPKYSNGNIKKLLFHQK
For assay [14] the target is unchanged. The assay is described as follows: GR-EFC Redistribution (AID 451; calls by dose curve; also: potency is read from the fitted curve at half-maximal effect). The note with it: CHO-K1 GR-EFC translocation, beta-gal luminescence, 2 h. The method in brief:
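CHO-K1 cells stably expressing nuclear-localized β-gal enzyme acceptor and GR fused C-terminally to the enzyme donor fragment; ligand-driven nuclear translocation restores β-gal by complementation. Compounds titrated up to 46 uM final, 2 h at 37 °C; luminescence read.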

The target in assay [15] is Mitogen-activated protein kinase 10 (Mus musculus) (UniProt Q61831). The assay is described as follows: JNK3 AlphaScreen Assay (AID 530; active = well fitted curve in either direction with a large enough effect, not every such curve was filed as active;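 also: kinase came from lysate of stimulated human HepG2 cells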; also: potency is read from the fitted curve at half-maximal effect). The method in brief: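 JNK3 came from HepG2 lysates pre-activated with IL-1beta and TNF-alpha and phosphorylated biotinylated GST-cJun (1-79) at 10 uM ATP, pH 7.6, room temperature. Compounds were titrated. AlphaScreen signal used anti-phospho-cJun (Ser73) antibody.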
(In general: Bead proximity is the source of the signal in Alpha formats.)

Assay [16] deals with Nuclear receptor subfamily 1 group I member 3 (Homo sapiens) (UniProt Q14994). The experiment in a line: Primary qHTS for agonist of constitutive androstane receptor (CAR) against the NCATS DSHEA and TCM libraries (AID 1794839). Also: potency is read from the fitted curve at half-maximal effect. The method in brief:
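HepG2-CYP2B6-hCAR cells, 2,500/well, attached 5 h, then dosed with 0.75 µM PK11195 (final) for 24 h at 37 °C. Luciferase luminescence read (ONE-Glo); CellTiter-Fluor viability (Ex/Em 405/540 nm) in same wells; CITCO positive control.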

Assay [17] is described as follows: Viability counterscreen for antagonist of constitutive androstane receptor (CAR) against the NCATS DSHEA and TCM libraries (AID 1794837).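 Also: compound exposure lasted 24 h before viability reading; 0% is about no effect.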 Summed up: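 HepG2-CYP2B6-hCAR cells, 2,500/well, were exposed 24 hr at 37C to substances together with 48 uM CITCO (final). Viability was read as CellTiter-Fluor fluorescence (Ex/Em 405/540 nm) after 1 hr.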

A number with no mark means an inactive call. Inconclusive results are not listed. Activity calls are given as the source filed them. Unless noted, calls follow the shape of the dose curve; as a rule, active = well fitted curve in the direction sought with a large enough effect; inconclusive = small, poorly fitted or top-dose-only effect, or another doubt; inactive = no such curve, though single readings can be large; an effect the other way counts as inactive or inconclusive.

Cytochrome P450 3A4 (Homo sapiens), sequence (P08684 whole entry, looked up): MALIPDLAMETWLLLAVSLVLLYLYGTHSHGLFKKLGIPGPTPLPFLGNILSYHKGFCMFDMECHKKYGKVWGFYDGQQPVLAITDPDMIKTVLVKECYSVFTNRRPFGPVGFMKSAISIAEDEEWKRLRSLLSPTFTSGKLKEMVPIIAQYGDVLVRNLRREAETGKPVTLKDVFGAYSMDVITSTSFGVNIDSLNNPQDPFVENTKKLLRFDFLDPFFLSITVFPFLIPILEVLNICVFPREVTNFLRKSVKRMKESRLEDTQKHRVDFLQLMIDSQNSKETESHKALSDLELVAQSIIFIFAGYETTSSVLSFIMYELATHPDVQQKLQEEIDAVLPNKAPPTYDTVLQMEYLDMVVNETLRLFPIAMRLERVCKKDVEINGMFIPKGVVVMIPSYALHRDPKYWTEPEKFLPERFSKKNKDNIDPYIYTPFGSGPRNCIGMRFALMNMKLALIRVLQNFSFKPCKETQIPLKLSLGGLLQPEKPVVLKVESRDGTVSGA
Cytochrome P450 2C19 (Homo sapiens), sequence (P33261 whole entry, looked up): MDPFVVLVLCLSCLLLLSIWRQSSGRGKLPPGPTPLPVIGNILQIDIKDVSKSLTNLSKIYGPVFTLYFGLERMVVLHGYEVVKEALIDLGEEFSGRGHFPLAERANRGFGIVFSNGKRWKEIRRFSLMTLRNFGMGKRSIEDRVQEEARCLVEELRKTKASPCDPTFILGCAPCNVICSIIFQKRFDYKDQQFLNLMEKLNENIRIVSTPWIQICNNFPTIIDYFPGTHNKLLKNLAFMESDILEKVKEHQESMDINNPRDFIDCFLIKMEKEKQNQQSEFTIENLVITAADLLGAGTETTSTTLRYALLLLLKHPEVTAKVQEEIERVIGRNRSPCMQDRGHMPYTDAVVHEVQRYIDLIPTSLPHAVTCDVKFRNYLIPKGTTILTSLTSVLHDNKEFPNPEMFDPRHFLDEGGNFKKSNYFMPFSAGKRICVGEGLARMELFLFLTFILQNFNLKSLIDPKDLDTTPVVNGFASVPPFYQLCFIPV
Nuclear receptor subfamily 1 group I member 3 (Homo sapiens), sequence (Q14994 whole entry, looked up): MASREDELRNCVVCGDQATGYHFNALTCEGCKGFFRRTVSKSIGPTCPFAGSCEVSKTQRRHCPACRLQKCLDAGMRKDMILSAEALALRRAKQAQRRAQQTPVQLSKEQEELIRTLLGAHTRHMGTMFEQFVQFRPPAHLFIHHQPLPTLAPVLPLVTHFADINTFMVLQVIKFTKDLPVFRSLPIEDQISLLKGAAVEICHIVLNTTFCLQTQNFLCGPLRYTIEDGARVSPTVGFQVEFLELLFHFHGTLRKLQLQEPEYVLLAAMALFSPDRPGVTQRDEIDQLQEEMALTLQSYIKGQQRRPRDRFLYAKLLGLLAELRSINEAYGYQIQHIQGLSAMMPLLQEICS
Cytochrome P450 1A2 (Homo sapiens), sequence (P05177 whole entry, looked up): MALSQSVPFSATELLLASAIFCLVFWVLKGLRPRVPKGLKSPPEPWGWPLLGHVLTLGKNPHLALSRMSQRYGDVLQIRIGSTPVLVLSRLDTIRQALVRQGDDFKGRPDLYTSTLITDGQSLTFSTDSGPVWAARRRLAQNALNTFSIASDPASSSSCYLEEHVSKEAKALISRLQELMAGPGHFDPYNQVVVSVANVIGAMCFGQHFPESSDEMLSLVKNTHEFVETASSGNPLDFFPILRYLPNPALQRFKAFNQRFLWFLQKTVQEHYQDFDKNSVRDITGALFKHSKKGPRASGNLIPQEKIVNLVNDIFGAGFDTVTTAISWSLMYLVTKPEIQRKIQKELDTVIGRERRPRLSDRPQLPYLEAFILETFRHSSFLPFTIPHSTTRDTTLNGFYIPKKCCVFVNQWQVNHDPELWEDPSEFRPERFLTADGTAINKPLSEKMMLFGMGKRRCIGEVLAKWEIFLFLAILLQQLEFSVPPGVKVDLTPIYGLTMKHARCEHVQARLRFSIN
Cytochrome P450 2D6 (Homo sapiens), sequence (P10635 whole entry, looked up): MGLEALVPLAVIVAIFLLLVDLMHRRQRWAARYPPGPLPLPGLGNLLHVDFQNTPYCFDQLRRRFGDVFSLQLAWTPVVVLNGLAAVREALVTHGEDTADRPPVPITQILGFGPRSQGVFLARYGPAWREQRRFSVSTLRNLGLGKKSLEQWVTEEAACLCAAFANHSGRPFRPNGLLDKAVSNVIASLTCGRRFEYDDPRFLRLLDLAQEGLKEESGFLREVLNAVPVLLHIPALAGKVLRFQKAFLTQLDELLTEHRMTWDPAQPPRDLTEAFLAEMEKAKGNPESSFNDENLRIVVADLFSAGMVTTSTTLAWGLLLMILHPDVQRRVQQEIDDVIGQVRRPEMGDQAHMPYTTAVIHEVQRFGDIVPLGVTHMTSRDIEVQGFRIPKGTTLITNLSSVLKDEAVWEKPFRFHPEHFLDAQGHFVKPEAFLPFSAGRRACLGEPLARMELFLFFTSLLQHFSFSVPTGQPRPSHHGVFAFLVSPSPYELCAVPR
Nuclear receptor subfamily 1 group I member 2 (Homo sapiens), sequence (O75469 whole entry, looked up): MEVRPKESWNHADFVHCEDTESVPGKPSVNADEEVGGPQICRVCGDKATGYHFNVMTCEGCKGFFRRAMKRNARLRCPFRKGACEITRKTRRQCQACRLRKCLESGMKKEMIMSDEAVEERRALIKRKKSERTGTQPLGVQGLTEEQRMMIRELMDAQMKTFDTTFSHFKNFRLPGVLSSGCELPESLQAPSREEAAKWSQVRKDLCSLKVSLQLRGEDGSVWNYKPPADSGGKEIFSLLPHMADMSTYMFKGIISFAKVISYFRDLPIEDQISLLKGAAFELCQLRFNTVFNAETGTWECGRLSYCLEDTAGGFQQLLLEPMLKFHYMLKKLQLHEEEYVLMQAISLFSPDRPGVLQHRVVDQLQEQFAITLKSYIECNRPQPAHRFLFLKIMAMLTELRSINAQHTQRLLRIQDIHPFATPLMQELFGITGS

Regarding `Cc1ccc(O)c(O)c1`, the result in [1], in assay [2], in assay [7] and in [11] was inactive. In addition, the Potency entry in assay [3], in assay [4], in assay [5], in assay [6] and in [8] was “inactive” each time. The max response in assay [9] is -0.684%. Also, in assay [10], the Potency is 50.1 µM (active).
As to `CCCCC/C=C/C/C=C/CCCCCCCC(=O)O`, the call in assay [2], in [7], in [11] and in assay [12] was inactive. For the same compound, the Potency in [3] is 22.4 µM (active); in assay [5], 12.6 µM (active); in assay [6], 22.4 µM (active). The max response in [9] was 0.865%. The Potency entry in assay [10] was “inactive”.
With `O=c1cc(-c2ccc(O)c(O)c2)oc2cc(O[C@@H]3O[C@@H](CO)[C@@H](O)[C@@H](O)[C@H]3O)cc(O)c12`, the Potency in assay [13] is greater than 46 µM; in assay [14], greater than 46 µM; in assay [15] it was 7.94 µM (active); in [16], 28.2 µM (active); in assay [5] it was 3.98 µM (active); in [6], 3.55 µM (active). Also, the Potency in assay [8] was 3.98 µM (active). Besides, the compound was called inactive in [1], in [2], in assay [7] and in [11]. In addition, the Potency result in [3], in assay [4] and in assay [10] was “inactive” each time. For the same compound, the max response in assay [9] was 0.762%.
With `C=CC(C)(CCC=C(C)C)OC(C)=O` (configuration not stated), the outcome in [17], in [1], in assay [2], in assay [7], in [11] and in [12] was inactive. Also, the Potency entry in assay [16], in assay [3], in assay [4], in assay [5], in [6] and in assay [8] was “inactive” each time. Moreover, the Potency result in [10] was “inactive”.
For `O[C@@H]1[C@@H](O)[C@H](OC/C=C/c2ccccc2)O[C@H](CO[C@@H]2OC[C@H](O)[C@H](O)[C@H]2O)[C@H]1O`, the compound was called inactive in [17], in assay [1], in assay [2], in [7], in [11] and in [12]. Also, the Potency entry in assay [16], in [3], in [4], in assay [5], in [6] and in assay [8] was “inactive” in each case. Also, in assay [10], the Potency result was “inactive”.
For `Cc1ccc(C(C)C)cc1`, the compound was called inactive in assay [17], in assay [1], in assay [2], in [7], in [11] and in assay [12]. Besides, the Potency result in assay [16], in assay [3], in assay [4], in assay [5], in [6] and in [8] was “inactive” each time. Also, the Potency entry in assay [10] is “inactive”. In [9], the max response is -0.622%.
Regarding `CC(=O)OC/C=C/c1ccccc1`, the outcome in assay [17], in assay [1], in assay [2], in assay [7], in assay [11] and in [12] was inactive. For the same compound, the Potency result in [16], in [3], in [4], in [5] and in assay [10] was “inactive” throughout. Besides, in assay [8], the Potency was 28.2 µM (active).
With `CC12CC3(O)OC(O1)C1(COC(=O)c4ccc(O)cc4)C3CC21OC1OC(CO)C(O)C(O)C1O` (configuration not stated), the compound was called inactive in assay [17], in assay [1], in [2], in assay [7], in assay [11] and in assay [12]. The Potency result in assay [16], in assay [3], in assay [4], in assay [5], in assay [6] and in [8] was “inactive” each time. For the same compound, the Potency result in assay [10] is “inactive”.
Take `COc1ccc(-c2coc3cc(O[C@@H]4O[C@H](CO)[C@@H](O)[C@H](O)[C@H]4O)ccc3c2=O)cc1`: the call in assay [17], in assay [1], in assay [2], in assay [7], in [11] and in assay [12] was inactive. In assay [16], the Potency is 11.2 µM (active). Moreover, the Potency entry in assay [3], in assay [4], in assay [5], in assay [6], in assay [8] and in assay [10] was “inactive” each time.
With `C=CC(=C)CCC=C(C)C`, the Potency result in assay [15], in assay [16], in assay [3], in assay [4], in [5] and in assay [6] was “inactive” throughout. Moreover, the Potency result in assay [8] and in [10] was “inactive” each time. In addition, the compound was classed as inactive in [17], in [1], in [2], in assay [7], in assay [11] and in assay [12].

Source of the values: PubChem BioAssay (NCATS).
